Several values for one entry are separate records, joined by “and”; a condition that tells them apart may be missing. Equal entries are not always repeated. Inconclusive results are not listed. A structure can be active in one record and inactive in another. Activity calls are given as the source filed them. Unless noted, calls follow the shape of the dose curve; as a rule, active = well fitted curve in the direction sought with a large enough effect in the repeat runs; inconclusive = weak or mixed curves; inactive = no such curve, though single readings can be large; an effect the other way counts as inactive or inconclusive.

Test [1] is described as follows: qHTS assay to identify small molecule antagonists of the vitamin D receptor (VDR) signaling pathway - cell viability counter screen (AID 743225). Also: nearly all actives have a fitted effect of over 50% in size. Also: potency is read from the fitted curve at half-maximal effect. A digest of the protocol: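 Viability counter screen run in the same wells as the beta-lactamase reporter assay: HEK 293T VDR-UAS-bla cells, 16 h compound exposure at 37C with 3 nM (final) 1-alpha,25-dihydroxyvitamin D3. CellTiter-Glo luminescence, 30 min, room temperature.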

Test [2] in a line: qHTS assay to identify small molecule agonists of the NFkB signaling pathway - cell viability counter screen (AID 1159515; calls by dose curve; also: nearly all actives have a fitted effect of over 55% in size; also: potency is read from the fitted curve at half-maximal effect). A digest of the protocol: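 Read by CellTiter-Glo luminescence (30 min, room temperature) in the wells also used for the beta-lactamase FRET read. ME-180 NFkB-bla cells at 2,000 per well were plated overnight, then exposed to compound for 5 hr at 37 C.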

Test [3] in a line: qHTS assay to identify small molecule agonists of the endoplasmic reticulum stress response signaling pathway (AID 1159516; active = well fitted activation curve with a large enough effect in the signal ratio in the repeat runs, not every such curve was filed as active; the % refers to the signal ratio). The essentials: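 Ratiometric FRET readout (405 nm excitation; 460 and 530 nm emission) of a beta-lactamase gene driven by the ER stress response element, after 2 hr substrate loading. HeLa ESRE-bla cells were seeded overnight and treated with compounds for only 5 hr at 37 C.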

Test [4] in a line: qHTS assay to identify small molecule agonists of the endoplasmic reticulum stress response signaling pathway - cell viability counter screen (AID 1159517; calls by dose curve; also: nearly all actives have a fitted effect of over 50% in size; also: potency is read from the fitted curve at half-maximal effect). A digest of the protocol:
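After overnight attachment, ESRE-bla HeLa cells were treated with Tox21 library compounds for 5 hr. CellTiter-Glo luminescence, read 30 min post-addition at room temperature, reported viability.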

Test [5] is described as follows: qHTS assay to identify small molecule antagonists of the retinoid-related orphan receptor gamma (ROR-gamma) signaling pathway - cell viability counter screen (AID 1159520). Also: nearly all actives have a fitted effect of over 50% in size. Also: potency is read from the fitted curve at half-maximal effect. A digest of the protocol: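 Cytotoxicity was read from cellular ATP (CellTiter-Glo luminescence) after 16 hr at 37 C with 1 uM doxycycline induction. The inducer was added 2 hr after compound transfer to Tet-on ROR gamma CHO cells.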

Test [6] has as its target Nuclear receptor ROR-gamma (Homo sapiens) (UniProt P51449). The experiment in a line: qHTS assay to identify small molecule antagonists of the retinoid-related orphan receptor gamma (ROR-gamma) signaling pathway (AID 1159521; also: nearly all actives have a fitted effect of over 50% in size; also: potency is read from the fitted curve at half-maximal effect). The essentials:
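Luminescence readout (ONE-Glo, 30 min RT) after 16 h doxycycline induction; loss of signal scored as antagonism. CHO cells with TET-inducible RORγ and RORE-LUC reporter; compounds added 2 h before 1 uM final doxycycline.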

A short description of test [7]: qHTS assay to identify small molecule agonists of the AP-1 signaling pathway - cell viability counter screen (AID 1159525; calls by dose curve; also: nearly all actives have a fitted effect of over 55% in size; also: potency is read from the fitted curve at half-maximal effect). A digest of the protocol: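 Intracellular ATP by Cell Titer Glo luminescence (30 min, RT) in the same ME-180 AP-1-bla wells after the 5 h compound exposure at 37 °C. Normalised to tetra n-octyl ammonium bromide and DMSO controls.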
Test [8] can be described thus: qHTS assay to identify small molecule agonists of the AP-1 signaling pathway (AID 1159526; calls by dose curve).
For test [9], the target named is Retinoic acid receptor RXR-alpha (Homo sapiens) (UniProt P19793). Nature of the test: qHTS assay to identify small molecule agonists of the RXR signaling pathway (AID 1159527; calls by dose curve; also: nearly all actives have a fitted effect of over 35% in size). A digest of the protocol: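 Agonist mode; 9-cis retinoic acid positive control. HEK 293T UAS-bla reporter cells, 2% charcoal-stripped FBS, 16 hr compound exposure at 37 C/5% CO2. LiveBLAzer B/G FRET substrate 2 hr RT; ex 405, em 460/530 nm.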
Sequence of Retinoic acid receptor RXR-alpha (Homo sapiens) (P19793 whole entry, looked up): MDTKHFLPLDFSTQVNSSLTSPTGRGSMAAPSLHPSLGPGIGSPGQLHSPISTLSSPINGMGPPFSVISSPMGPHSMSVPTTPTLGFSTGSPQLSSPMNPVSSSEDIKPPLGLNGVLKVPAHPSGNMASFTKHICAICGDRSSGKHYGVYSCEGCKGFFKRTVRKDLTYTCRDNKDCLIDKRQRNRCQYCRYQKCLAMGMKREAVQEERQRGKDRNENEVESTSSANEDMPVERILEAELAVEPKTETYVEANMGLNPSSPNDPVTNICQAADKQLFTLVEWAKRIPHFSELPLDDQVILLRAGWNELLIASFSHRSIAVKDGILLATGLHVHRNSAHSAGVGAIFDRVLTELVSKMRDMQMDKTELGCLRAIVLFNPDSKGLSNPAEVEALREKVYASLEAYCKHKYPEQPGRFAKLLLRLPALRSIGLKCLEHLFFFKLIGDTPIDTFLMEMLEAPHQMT

The nature of test [10]: qHTS assay to identify small molecule antagonists of the retinoid acid receptor (RAR) signaling pathway - cell viability counter screen (AID 1159551). Also: nearly all actives have a fitted effect of over 35% in size. The essentials: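 Cytotoxicity counter screen: ATP content quantified by CellTiter-Glo luminescence in C3RL4 cells treated 6 hr at 37 C with compound and retinol (1 uM final). Cells plated at 1,000/well and cultured overnight before dosing.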

Test [11] can be described thus: qHTS assay to identify small molecule antagonists of the retinoic acid receptor (RAR) signaling pathway (AID 1159552; also: nearly all actives have a fitted effect of over 50% in size; also: potency is read from the fitted curve at half-maximal effect). A digest of the protocol:
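Luminescence from a RARE luciferase reporter in C3RL4 cells served as read-out. Cells received compounds together with 1 uM final retinol and incubated 6 hr at 37 C before detection reagent was added for 30 min at room temperature.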

Test [12] is described as follows: qHTS assay to identify small molecule agonists of the RXR signaling pathway - cell viability counter screen (AID 1159529). Also: nearly all actives have a fitted effect of over 50% in size. Also: potency is read from the fitted curve at half-maximal effect. The essentials:
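Luminescence from CellTiter-Glo (30 min, RT) measured viability in the same wells as the beta-lactamase reporter readout. Cells: GeneBLAzer RXR-alpha HEK 293T, 2% charcoal-stripped FBS. Compound exposure 16 hr, 37 C.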

Test [13] can be described thus: qHTS assay to identify small molecule agonists of the retinoic acid receptor (RAR) signaling pathway (AID 1159553). A digest of the protocol:
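Luminescence was measured 30 min after luciferase reagent addition at room temperature. Before that, C3RL4 reporter cells (1,000 per well, plated overnight) were treated with compound for 6 hr at 37 C and 5% CO2.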

Test [14] can be described thus: qHTS assay to identify small molecule agonists of the vitamin D receptor (VDR) signaling pathway - cell viability counter screen (AID 743224). Also: nearly all actives have a fitted effect of over 50% in size. Also: potency is read from the fitted curve at half-maximal effect. A digest of the protocol: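 Counter screen run in the same wells as the VDR-bla reporter assay: CellTiter-Glo luminescence, 30 min at room temperature, after 16 h compound treatment at 37C of cells pre-plated for 4 h.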
The nature of test [15]: qHTS assay to identify small molecule antagonists of the estrogen related receptor (ERR) signaling pathway - cell viability counter screen (AID 1224818). Also: series mostly up to about 46 µM. A digest of the protocol: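 Cytotoxicity counter screen: fluorescence from CellTiter-Fluor, added after 17.5 h compound exposure at 37 C and read 30 min later. ERR cell line seeded at 2,000 cells/well, preincubated 6 h before dosing.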

The nature of test [16]: qHTS assay to identify small molecule antagonists of the estrogen related receptor signaling pathway with the pleiotropic PPARgamma coactivator (PGC) cell viability counter screen (AID 1224822; also: series mostly up to about 46 µM). The essentials: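 Viability counter-screen read by fluorescence intensity after 30 min with CellTiter-Fluor at 37 C; PGC/ERR reporter cells were exposed to compounds for 17.5 h at 37 C following a 6 h preincubation.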

As to `C[C@]12CC[C@H]3[C@@H](CCC4=CC(=O)CC[C@@H]43)[C@@H]1CC[C@@H]2OC(=O)CCc1ccccc1`, the Potency entry in [1], in test [2], in [3], in [4], in [5] and in [6] was “inactive” each time. Also, the Potency result in test [7], in [8], in test [9], in test [10] and in test [11] was “inactive” each time.

As to `O=C1CC[C@@]2(O)[C@H]3Cc4ccc(O)c5c4[C@@]2(CCN3CC2CC2)[C@H]1O5`, the Potency result in test [2], in test [3], in test [4], in test [5], in test [7] and in [8] was “inactive” throughout. Moreover, the Potency result in [9], in [12], in test [10], in [11] and in [13] was “inactive” throughout.

In the case of `CCOC(=O)NC(O)C(Cl)(Cl)Cl` (stereo unspecified), the Potency result in test [14], in test [1], in test [2], in [3], in test [4] and in test [5] was “inactive” in each case. For the same compound, the Potency entry in test [6], in [8], in test [12], in test [10], in test [11] and in [13] was “inactive” each time.

Consider `CC(C)(c1ccccc1)c1cc(-n2nc3ccccc3n2)c(O)c(C(C)(C)c2ccccc2)c1`, for which the Potency entry in [14], in test [2], in [3], in [4], in [5] and in test [6] was “inactive” throughout. Also, the Potency entry in test [8], in test [9], in [12], in test [10], in test [11] and in test [13] was “inactive” each time.

`COC(=O)C1(O)c2ccccc2-c2ccccc21`: the Potency result in test [14], in test [1], in test [2], in test [3], in [4] and in test [5] was “inactive” each time. The Potency result in test [6], in [8], in test [9], in [12], in test [10] and in [11] was “inactive” in each case. Besides, the Potency result in [13] is “inactive”.

For the compound `CC(=O)NNc1ccccc1`, the Potency result in test [2], in [3], in test [4], in [5], in test [6] and in [8] was “inactive” each time. Also, the Potency entry in test [12], in test [10], in test [11] and in [13] was “inactive” each time.

`CN(C)N`: the Potency entry in test [14], in test [2], in test [3], in test [4], in test [5] and in test [7] was “inactive” in each case. For the same compound, the Potency result in test [8], in test [9], in [12], in test [10], in test [11] and in test [13] was “inactive” in each case.

On to `CN(C)c1ccc(N=O)cc1`, for which the Potency in [14] was 19.6 µM (active) and 43.6 µM (active); in test [1] it was “inactive and 19.5 µM (active)”; in [2], 43.6 µM (active); in test [4], 43.6 µM (active); in [5], 15.4 µM (active) and 12.2 µM (active); in test [6], 4.34 µM (active) and 9.69 µM (active). Besides, the Potency in [7] is 21.9 µM (active) and 30.9 µM (active); in [12], 34.8 µM (active); in test [11], 24.4 µM (active). Further, the Potency entry in test [3] was “inactive”.

Turning to `COc1ccc2c(c1OC)C(=O)O[C@H]2[C@@H]1c2cc3c(cc2CCN1C)OCO3`, the Potency entry in test [14], in [1], in test [2], in test [3], in test [4] and in [5] was “inactive” throughout. Also, the Potency result in test [6], in test [8], in [9], in [12] and in test [10] was “inactive” each time. The compound was classed as inactive in [15] and in test [16].

On to `C[C@]12C=CC3=C4CCC(=O)C=C4CC[C@H]3[C@@H]1CC[C@@H]2O`, for which the Potency result in test [1], in [2], in [3], in test [4], in test [5] and in test [6] was “inactive” in each case. Besides, the Potency result in test [7], in [8], in test [12] and in test [10] was “inactive” each time.

`CC(C)CCON=O`: the Potency entry in test [14], in [1], in test [2], in [3], in test [4] and in [5] was “inactive” throughout. In addition, the Potency entry in [6], in test [8], in [9], in test [10], in [11] and in [13] was “inactive” in each case.

Values taken from PubChem BioAssay (Tox21).
